The target of assay [1] is Dual specificity protein kinase CLK3 (Homo sapiens) (UniProt P49761). The settings on record: at 1 µM.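 Further: each value is the mean inhibition of CLK3.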
In assay [2] the target is Dual specificity tyrosine-phosphorylation-regulated kinase 1A (Homo sapiens) (UniProt Q13627). To be noted: at 0.1 µM.
Assay [3] has the same target. To be noted: at 1 µM.
The target in assay [4] is Dual specificity tyrosine-phosphorylation-regulated kinase 1B (Homo sapiens) (UniProt Q9Y463). The settings on record: at 0.1 µM.
Sequence of Dual specificity tyrosine-phosphorylation-regulated kinase 1B (Homo sapiens) (Q9Y463 whole entry, looked up): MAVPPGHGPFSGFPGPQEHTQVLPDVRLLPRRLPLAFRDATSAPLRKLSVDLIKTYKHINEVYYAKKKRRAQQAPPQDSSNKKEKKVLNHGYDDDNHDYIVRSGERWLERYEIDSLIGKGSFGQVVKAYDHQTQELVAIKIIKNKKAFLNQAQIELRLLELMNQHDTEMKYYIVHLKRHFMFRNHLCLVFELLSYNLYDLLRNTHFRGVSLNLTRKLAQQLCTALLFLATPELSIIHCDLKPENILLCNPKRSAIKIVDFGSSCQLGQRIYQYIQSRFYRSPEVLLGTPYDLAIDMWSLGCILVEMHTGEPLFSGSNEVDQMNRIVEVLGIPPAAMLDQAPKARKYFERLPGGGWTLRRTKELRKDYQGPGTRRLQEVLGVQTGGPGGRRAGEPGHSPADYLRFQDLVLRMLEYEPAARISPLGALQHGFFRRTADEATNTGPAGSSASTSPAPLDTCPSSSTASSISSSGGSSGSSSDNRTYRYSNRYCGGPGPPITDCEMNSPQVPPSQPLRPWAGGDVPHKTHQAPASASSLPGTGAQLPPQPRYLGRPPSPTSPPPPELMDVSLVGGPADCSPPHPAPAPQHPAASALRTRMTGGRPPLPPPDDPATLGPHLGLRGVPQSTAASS
For assay [5] the target is unchanged. To be noted: at 1 µM.
Assay [6] has as its target T1, Dual specificity tyrosine-phosphorylation-regulated kinase 2 (Homo sapiens) (UniProt Q92630).
T1 sequence (whole entry): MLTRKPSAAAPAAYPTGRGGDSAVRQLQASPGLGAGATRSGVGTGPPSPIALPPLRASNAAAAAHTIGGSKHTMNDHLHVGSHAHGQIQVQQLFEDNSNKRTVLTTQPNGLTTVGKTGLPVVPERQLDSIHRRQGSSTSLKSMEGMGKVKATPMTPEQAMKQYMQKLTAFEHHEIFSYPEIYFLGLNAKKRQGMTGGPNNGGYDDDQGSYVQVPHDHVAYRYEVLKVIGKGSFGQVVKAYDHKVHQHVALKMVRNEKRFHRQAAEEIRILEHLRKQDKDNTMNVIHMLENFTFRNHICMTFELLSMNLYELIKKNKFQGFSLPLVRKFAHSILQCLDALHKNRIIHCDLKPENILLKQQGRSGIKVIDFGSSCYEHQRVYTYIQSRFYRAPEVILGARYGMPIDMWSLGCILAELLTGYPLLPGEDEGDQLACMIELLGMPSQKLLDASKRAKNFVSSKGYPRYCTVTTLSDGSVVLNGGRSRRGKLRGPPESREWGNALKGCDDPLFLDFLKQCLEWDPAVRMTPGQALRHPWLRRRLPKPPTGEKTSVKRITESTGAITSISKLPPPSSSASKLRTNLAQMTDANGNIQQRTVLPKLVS
To be noted: at 0.1 µM.

The target in assay [7] is T1, Dual specificity tyrosine-phosphorylation-regulated kinase 2 (Homo sapiens). The settings on record: at 1 µM.
Assay [8] has as its target Glycogen synthase kinase-3 alpha (Homo sapiens) (UniProt P49840). To be noted: at 0.1 µM.
The target is the same in assay [9]. The settings on record: at 1 µM.
Assay [10] addresses Glycogen synthase kinase-3 beta (Homo sapiens) (UniProt P49841). The settings on record: at 0.1 µM.
For assay [11] the target is unchanged. To be noted: at 1 µM.
The target of assay [12] is Homeodomain-interacting protein kinase 1 (Homo sapiens) (UniProt Q86Z02). To be noted: at 0.1 µM.
Sequence of Homeodomain-interacting protein kinase 1 (Homo sapiens) (Q86Z02 whole entry, looked up): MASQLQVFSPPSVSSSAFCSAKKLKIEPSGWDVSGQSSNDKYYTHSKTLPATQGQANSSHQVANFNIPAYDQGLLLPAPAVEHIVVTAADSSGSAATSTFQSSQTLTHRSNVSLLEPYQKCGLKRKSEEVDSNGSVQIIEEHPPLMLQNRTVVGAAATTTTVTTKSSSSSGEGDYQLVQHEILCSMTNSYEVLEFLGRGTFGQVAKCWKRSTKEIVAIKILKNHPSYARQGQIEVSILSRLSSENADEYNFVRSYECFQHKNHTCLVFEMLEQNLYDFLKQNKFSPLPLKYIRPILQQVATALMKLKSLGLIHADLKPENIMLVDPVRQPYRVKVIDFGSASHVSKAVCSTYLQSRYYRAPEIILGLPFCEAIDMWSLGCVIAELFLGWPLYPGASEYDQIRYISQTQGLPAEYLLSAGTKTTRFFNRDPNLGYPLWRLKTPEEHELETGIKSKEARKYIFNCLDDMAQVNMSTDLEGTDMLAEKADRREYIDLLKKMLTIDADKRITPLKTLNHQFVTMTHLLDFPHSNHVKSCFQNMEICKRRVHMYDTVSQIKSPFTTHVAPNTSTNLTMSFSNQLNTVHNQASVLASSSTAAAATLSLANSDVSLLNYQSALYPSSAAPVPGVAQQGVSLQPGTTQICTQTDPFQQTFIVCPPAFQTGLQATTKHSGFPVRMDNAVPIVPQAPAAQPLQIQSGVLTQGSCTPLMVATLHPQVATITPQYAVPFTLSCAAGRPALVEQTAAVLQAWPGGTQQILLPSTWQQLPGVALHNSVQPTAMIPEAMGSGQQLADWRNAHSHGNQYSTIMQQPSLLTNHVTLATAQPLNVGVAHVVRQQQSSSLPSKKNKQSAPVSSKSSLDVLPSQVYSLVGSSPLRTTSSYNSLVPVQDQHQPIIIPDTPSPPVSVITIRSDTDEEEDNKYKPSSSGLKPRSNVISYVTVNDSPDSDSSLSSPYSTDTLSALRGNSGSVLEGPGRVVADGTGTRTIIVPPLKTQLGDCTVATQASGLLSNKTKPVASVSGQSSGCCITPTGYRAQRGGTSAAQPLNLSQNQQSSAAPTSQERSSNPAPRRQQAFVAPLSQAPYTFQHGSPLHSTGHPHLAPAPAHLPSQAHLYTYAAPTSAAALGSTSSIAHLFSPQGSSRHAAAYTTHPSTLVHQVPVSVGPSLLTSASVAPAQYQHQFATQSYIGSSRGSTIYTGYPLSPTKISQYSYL
Assay [13] shares this target. The settings on record: at 1 µM.
In assay [14] the target is T2, Homeodomain-interacting protein kinase 4 (Homo sapiens) (UniProt Q8NE63).
T2 sequence (whole entry): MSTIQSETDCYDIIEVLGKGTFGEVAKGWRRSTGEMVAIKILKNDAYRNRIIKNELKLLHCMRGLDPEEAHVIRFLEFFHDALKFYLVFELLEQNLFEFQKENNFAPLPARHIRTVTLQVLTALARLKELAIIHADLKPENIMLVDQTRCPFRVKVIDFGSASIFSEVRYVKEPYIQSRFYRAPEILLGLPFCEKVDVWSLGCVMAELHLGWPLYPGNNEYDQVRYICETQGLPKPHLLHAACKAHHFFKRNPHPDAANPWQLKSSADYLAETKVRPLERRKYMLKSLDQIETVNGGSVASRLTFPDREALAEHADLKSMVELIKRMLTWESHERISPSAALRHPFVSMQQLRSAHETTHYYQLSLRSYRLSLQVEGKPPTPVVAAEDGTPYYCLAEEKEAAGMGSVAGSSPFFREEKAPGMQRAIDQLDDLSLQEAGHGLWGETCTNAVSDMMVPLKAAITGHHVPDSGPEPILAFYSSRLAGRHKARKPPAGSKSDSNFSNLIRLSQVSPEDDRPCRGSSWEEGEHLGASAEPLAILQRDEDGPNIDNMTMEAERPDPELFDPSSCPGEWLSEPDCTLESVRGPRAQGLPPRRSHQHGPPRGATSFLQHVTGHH
The settings on record: at 0.1 µM.

Assay [15] concerns the target T2, Homeodomain-interacting protein kinase 4 (Homo sapiens). The settings on record: at 1 µM.
Assay [16] deals with Mitogen-activated protein kinase 9 (Homo sapiens) (UniProt P45984). To be noted: at 0.1 µM.
Sequence of Mitogen-activated protein kinase 9 (Homo sapiens) (P45984 whole entry, looked up): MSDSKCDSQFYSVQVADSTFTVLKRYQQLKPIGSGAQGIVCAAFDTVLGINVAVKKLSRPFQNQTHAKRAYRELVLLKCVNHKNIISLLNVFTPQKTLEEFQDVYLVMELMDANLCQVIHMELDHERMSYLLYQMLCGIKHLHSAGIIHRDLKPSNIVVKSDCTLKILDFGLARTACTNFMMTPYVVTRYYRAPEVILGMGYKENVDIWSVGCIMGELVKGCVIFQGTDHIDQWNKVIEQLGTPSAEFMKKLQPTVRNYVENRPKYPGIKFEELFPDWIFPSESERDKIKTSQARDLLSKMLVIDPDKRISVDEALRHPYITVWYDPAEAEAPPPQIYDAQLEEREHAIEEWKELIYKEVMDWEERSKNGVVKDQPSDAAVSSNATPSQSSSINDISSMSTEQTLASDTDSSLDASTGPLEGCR
For assay [17] the target is unchanged. The settings on record: at 1 µM.
Assay [18] addresses Mitogen-activated protein kinase 1 (Homo sapiens) (UniProt P28482). To be noted: at 0.1 µM.
For assay [19] the target is unchanged. The settings on record: at 1 µM.
The target in assay [20] is Mitogen-activated protein kinase 3 (Homo sapiens) (UniProt P27361). To be noted: at 0.1 µM.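 Further: each value is a mean inhibition figure.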
Sequence of Mitogen-activated protein kinase 3 (Homo sapiens) (P27361 whole entry): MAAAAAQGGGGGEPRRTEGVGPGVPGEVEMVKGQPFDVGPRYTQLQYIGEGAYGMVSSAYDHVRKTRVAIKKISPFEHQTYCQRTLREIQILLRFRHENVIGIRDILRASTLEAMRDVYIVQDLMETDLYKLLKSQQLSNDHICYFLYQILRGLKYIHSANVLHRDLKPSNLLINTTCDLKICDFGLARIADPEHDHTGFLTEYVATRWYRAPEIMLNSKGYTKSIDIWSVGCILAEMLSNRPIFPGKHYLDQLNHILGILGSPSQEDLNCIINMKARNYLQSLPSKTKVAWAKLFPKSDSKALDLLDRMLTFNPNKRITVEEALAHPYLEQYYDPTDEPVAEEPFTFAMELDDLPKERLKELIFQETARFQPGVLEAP

Sequence of Dual specificity protein kinase CLK3 (Homo sapiens) (P49761 whole entry, looked up): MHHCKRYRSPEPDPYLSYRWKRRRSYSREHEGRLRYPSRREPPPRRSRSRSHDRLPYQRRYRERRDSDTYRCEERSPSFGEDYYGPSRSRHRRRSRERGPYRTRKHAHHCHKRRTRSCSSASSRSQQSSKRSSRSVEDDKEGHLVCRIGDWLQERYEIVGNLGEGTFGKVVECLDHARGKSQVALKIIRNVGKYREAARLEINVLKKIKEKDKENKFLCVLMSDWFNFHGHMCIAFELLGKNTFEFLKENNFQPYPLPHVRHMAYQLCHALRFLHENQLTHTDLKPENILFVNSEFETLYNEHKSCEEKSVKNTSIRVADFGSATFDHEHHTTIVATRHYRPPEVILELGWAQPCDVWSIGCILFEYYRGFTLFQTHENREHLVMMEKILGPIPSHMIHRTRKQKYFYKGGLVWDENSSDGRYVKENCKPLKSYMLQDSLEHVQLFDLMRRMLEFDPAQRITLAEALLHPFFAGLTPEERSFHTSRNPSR
Sequence of Glycogen synthase kinase-3 beta (Homo sapiens) (P49841 whole entry, looked up): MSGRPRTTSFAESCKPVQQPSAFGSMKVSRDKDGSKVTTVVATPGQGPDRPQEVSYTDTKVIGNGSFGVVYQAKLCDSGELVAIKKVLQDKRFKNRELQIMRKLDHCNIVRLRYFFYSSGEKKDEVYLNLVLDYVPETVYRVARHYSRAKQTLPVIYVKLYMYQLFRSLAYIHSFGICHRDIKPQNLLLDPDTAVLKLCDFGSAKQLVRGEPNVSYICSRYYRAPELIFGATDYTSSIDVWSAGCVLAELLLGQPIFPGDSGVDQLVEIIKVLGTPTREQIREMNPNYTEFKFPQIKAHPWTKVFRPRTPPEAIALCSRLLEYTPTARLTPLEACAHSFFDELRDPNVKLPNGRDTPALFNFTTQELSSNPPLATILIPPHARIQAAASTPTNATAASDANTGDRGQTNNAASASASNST
Sequence of Glycogen synthase kinase-3 alpha (Homo sapiens) (P49840 2-483 limits assumed): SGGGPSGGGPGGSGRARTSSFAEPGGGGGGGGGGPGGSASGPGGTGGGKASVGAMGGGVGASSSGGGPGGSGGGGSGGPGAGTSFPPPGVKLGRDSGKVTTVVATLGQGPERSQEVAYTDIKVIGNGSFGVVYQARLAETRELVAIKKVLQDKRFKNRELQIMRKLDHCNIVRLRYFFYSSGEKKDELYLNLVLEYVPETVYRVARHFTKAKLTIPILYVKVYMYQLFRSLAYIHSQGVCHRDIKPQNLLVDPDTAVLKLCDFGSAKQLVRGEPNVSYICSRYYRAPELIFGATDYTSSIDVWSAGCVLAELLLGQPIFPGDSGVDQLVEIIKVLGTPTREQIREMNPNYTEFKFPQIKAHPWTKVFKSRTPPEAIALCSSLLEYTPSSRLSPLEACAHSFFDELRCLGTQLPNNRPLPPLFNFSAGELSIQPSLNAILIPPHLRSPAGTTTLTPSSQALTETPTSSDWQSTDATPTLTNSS
Sequence of Mitogen-activated protein kinase 1 (Homo sapiens) (P28482 whole entry): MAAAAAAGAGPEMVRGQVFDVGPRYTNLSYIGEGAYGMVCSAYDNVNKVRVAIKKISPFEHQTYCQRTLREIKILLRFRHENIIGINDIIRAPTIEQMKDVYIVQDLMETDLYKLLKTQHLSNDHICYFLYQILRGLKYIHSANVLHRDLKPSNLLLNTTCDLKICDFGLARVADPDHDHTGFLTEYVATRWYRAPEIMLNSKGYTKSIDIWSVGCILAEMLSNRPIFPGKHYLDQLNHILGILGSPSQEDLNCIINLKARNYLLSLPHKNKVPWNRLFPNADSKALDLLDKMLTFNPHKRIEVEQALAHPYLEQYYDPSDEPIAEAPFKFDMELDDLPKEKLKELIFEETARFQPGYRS

Consider `Nc1ccc(C#Cc2cncnc2Nc2ccc(OCc3cccc(F)c3)c(Cl)c2)cc1`, for which the inhibition (in general, the relative decrease from the control value, in per cent) in assay [1] was determined as 0.7%; in assay [2], 3.22%; in assay [3], 2.99%; in [4], 0.49%; in [5], 2.12%; in assay [6], 1.74%. The inhibition was 0.41% in [7]; 2.01% in [8]; 1.4% in assay [9]; 1.95% in [10]; 0.21% in assay [11]; -0.22% in assay [12]. The inhibition in [13] was determined as 0.93%; in [14] it was 0.09%; in [15], 0.28%; in [16], 1.88%; in assay [17], 1.2%; in assay [18], 4.25%. Further, the inhibition in assay [19] was determined as 3.67%; in assay [20], 3.61%.

With `C[C@@H](Oc1cc(-n2cnc3ccc(OC[C@@H](O)CO)cc32)sc1C(N)=O)c1ccccc1Cl`, the inhibition in assay [1] is 1.12%; in assay [2], 0.12%; in assay [3], 3.71%; in assay [4], 1.13%; in assay [5], 2.69%; in assay [6], -1.33%. In addition, the inhibition is 1.61% in assay [7]; 0.1% in [8]; 3.84% in assay [9]; 0.42% in assay [10]; 4.23% in assay [11]; -0.81% in assay [12]. Moreover, the inhibition in [13] is 4.78%; in [14] it was 1.18%; in assay [15], 9.28%; in assay [16], -0.38%; in assay [17], -0.96%; in [18], -3.13%. Further, the results for the inhibition in assay [19] and in assay [20] were -1.64% and -0.87%, respectively.

For `NC(=O)c1sc(-n2cnc3ccccc32)cc1OCc1ccccc1Br`, the inhibition came to 0.92% in assay [1]; 2.9% in assay [2]; 4.57% in [3]; 0.66% in assay [4]; 2.25% in assay [5]; 3.45% in assay [6]. Moreover, the inhibition is 5.8% in [7]; 5.13% in assay [8]; 11.9% in [9]; 4.55% in assay [10]; 11.8% in [11]; -1.6% in assay [12]. Besides, the inhibition in assay [13] amounted to 7.12%; in assay [14], 0.95%; in assay [15], 7.54%; in [16], 4.13%; in assay [17] it was 6%; in [18], 3.31%. The results for the inhibition in assay [19] and in [20] were 5.56% and 1.19%, respectively.

Turning to `CS(=O)(=O)CCNCc1nc(-c2ccc3ncnc(Nc4ccc(OCc5cccc(C(F)(F)F)c5)cc4)c3c2)cs1`, the inhibition was -1.22% in assay [1]; -1.28% in [2]; -1.8% in assay [3]; 0.58% in assay [4]; 2.3% in [5]; 1.36% in assay [6]. Also, the inhibition in [7] was 1.03%; in assay [8] it was 6.47%; in assay [9], 4.93%; in assay [10], 5.25%; in [11], 4.85%; in [12] it was -1.73%. Moreover, the inhibition in assay [13] is 0.09%; in assay [14] it was -0.35%; in [15], 0.46%; in assay [16], 2.97%; in assay [17], 6.45%; in assay [18], 1.69%. Further, the inhibition came out at 1.79% in [19] and 2.89% in assay [20].

Regarding `NS(=O)(=O)c1cccc(Nc2cc(-c3ccc(F)cc3)n[nH]2)c1`, the inhibition in [1] was 2.68%; in assay [2], -0.01%; in [3], 4.42%; in assay [4], -1.06%; in assay [5] it was 2.79%; in [6] it was 1.93%. For the same compound, the inhibition in assay [7] was 4.01%; in assay [8] it was 3.57%; in assay [9] it was 7.78%; in [10], 2.84%; in assay [11], 9.59%; in assay [12], 2.17%. The inhibition in assay [13] was 7.35%; in assay [14] it was 1.27%; in assay [15] it was 6.82%; in assay [16] it was 1.28%; in [17], 4.86%; in assay [18], 4.24%. For the same compound, the inhibition in assay [19] was 3.83%; in assay [20], 4.14%.

`Cc1nc(-c2ccccc2)n2nc(NCCCN3CCOCC3)ncc12`: the inhibition in [1] worked out at 1.74%; in assay [2], 1.71%; in assay [3] it was 19%; in assay [4], 1.12%; in assay [5], 7.26%; in [6] it was 1.55%. Also, the inhibition turned out to be 5.9% in assay [7]; 5.02% in assay [8]; 13.1% in assay [9]; 4.78% in [10]; 18.5% in assay [11]; 0.72% in assay [12]. Also, the inhibition was determined as 13.3% in assay [13]; 1.88% in assay [14]; 14.4% in [15]; 1.8% in assay [16]; 5.36% in assay [17]; 3.31% in assay [18]. In addition, the inhibition in assay [19] was 6.13%; in [20] it was 4.27%.

For the compound `Cc1cc(Cl)cc2c1NC(=O)C2=NNc1ccc(S(N)(=O)=O)cc1`, the inhibition was 0.83% in [1]; 1.45% in assay [2]; 2.28% in assay [3]; -0.62% in assay [4]; 1.24% in assay [5]; 0.8% in assay [6]. In addition, the inhibition in assay [7] is 2.04%; in assay [8], 2.99%; in assay [9], 6.57%; in assay [10], 1.19%; in assay [11] it was 5.76%; in assay [12], 1.47%. Besides, the inhibition is 1.67% in assay [13]; 0.61% in assay [14]; 2.42% in assay [15]; -0.14% in assay [16]; 2.41% in assay [17]; 4.09% in assay [18]. For the same compound, the inhibition in [19] stood at 2.74%; in [20] it was 2.98%.

(Values after ChEMBL document CHEMBL1961873, “Compounds: GSK PKIS; Assays: Nanosyn kinase panel” (2012).)
